# Assay outcomes (PubChem)
# FMDV antiviral: High Throughput Screening for Foot and Mouth Disease Virus Antivirals | AID 1159524, 2015 | FMDV antiviral cell-based qHTS | 410,000 compounds, 1.2% hits | Potency, µM (series often up to 57.9 µM), for inactives: at the highest dose activity change, negative = inhibition, usual class: inhibitors; calls by dose curve; tested in HEK293T cells; further: read-out not given here; potency means the concentration at half of the fitted maximal effect; nearly all actives have a fitted effect of over 45% in size
# HCV inh: qHTS Assay for Inhibitors of Hepatitis C Virus (HCV) | Huh7.5.1 HCVcc-Cre infection, luciferase reporter, 44 h | Potency, µM (series often up to 41.8 µM), for inactives: at the top dose activity change, negative = inhibition, most hits filed as inhibitors | 340,000 compounds, 3.4% hits; active means well fitted inhibition curve with a large enough effect; inconclusive means small, poorly fitted or top-dose-only effect, or another doubt; inactive means no such curve, though single readings can be large or run the other way; further: potency means the concentration at half of the fitted maximal effect
#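 Luciferase read-out (15 sec integration) after a 15 min room-temperature substrate step quantifies HCVcc-Cre infection. Cells, 1,000 per well, had compound added 4 h post-plating, then virus at ~0.5 moi, and were cultured 44 h.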
# Lassa entry inh: qHTS for Inhibitors of binding or entry into cells for Lassa Virus; Potency, µM (top dose mostly 37.9 µM), for the others: top-dose activity change, negative = inhibition, actives largely listed as inhibitors; Lassa virus pseudotype entry inhibition, cell reporter; 300,000 compounds, 1.2% hits; AID 540256, 2011; calls by dose curve; tested in HEK293 cells; further: potency means the concentration at half of the fitted maximal effect; nearly all actives have a fitted effect of over 50% in size
# HCMV antiviral: qHTS Assay for inhibitors of the human cytomegalovirus (HCMV); HFF cells, HCMV-luciferase reporter, 72 h; hits give low values; activity change, negative = inhibition, % at 57.5 µM; 410,000 compounds, 4.5% hits; AID 1259415, 2018; in the data active means activity change below about -60%; inconclusive means no clear call, values can overlap the other calls; inactive means above about -39%
#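 Two-dose cell screen: HFF monolayers treated with compounds and infected with luciferase-expressing HCMV at 1 PFU/cell, 72 h at 37C, then lysed for luciferase measurement.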
# MARV entry inh: qHTS for inhibitors of binding or entry into cells for Marburg Virus; Marburg virus pseudotyped entry inhibition, cell reporter; Potency, µM (doses to about 37.8 µM), for inactives: top-dose activity change, negative = inhibition, hits mostly inhibitors; 300,000 compounds, 1.8% hits; AID 540276, 2011; calls by dose curve; tested in HEK293 cells; further: potency means the concentration at half of the fitted maximal effect
# Active calls of the source: *; ? = inconclusive; · = not tested or not shown; [ ] = another dose, or the depositor's remark. An excerpt weighted towards active compounds, which were near 7.9% of everything screened. On the % scale 0 is the no-effect control and ±100 the full control effect.
SMILES,FMDV antiviral,HCV inh,Lassa entry inh,HCMV antiviral,MARV entry inh
Cc1cc(C)c(S(=O)(=O)Nc2ccc3oc(C)c(C(=O)OC(C)C)c3c2)cc1C,21.8%,·,24.7%[46.1 µM],-17.0,-18.6%[46.1 µM]
CCOC(=O)CS(=O)(=O)c1nc(-c2ccc(F)cc2)cc(C(F)(F)F)n1,?,10µM*,?,·,?
Cc1cc(C(=O)OC(C(=O)Nc2cccc(C(F)(F)F)c2)c2ccccc2)c(C)o1 (centres undefined),-14.9%,?,?,12.0,?
CC(C)Cn1nc(NS(=O)(=O)c2ccccc2)c2cc3ccccc3nc21,41.0%,0.8%,4.1%,8.4,5.8%
Cc1ccc(C)c(CN2C(=O)C(O)(c3c[nH]c4ccccc34)c3ccccc32)c1 (centres undefined),-15.7%,·,?,-30.0,?
COC(=O)[C@@H]1CCCN1Cc1ccc2c(c1)CN(Cc1coc3ccc(C)cc3c1=O)CCO2,-9.2%,·,·,·,·
C=CCn1cc(CN2CCC(C(=O)Nc3cccc(-c4cccc(Cl)c4)c3)CC2)c(C)n1,?,5.01µM*,·,-38.7,·
CC(C)Nc1ncnc2ccc(Br)cc12,?,?,?,-95.9*,?
CC(=O)c1ccc(NC(=O)C(C)OC(=O)c2ccc(NS(=O)(=O)c3ccc(F)c(F)c3)cc2)cc1 (centres undefined),-6.2%,12.6µM*,10.9%,-36.8,-8.5%
C=CCn1cccc(C(=O)Nc2ccc(Cl)cc2)c1=O,9.8%,11.2µM*,·,12.6,·
c1ccc2c(c1)[IH]c1ccccc1-2,?,0.0282µM*,·,-99.9*,·
O=C(O)CC(c1cccc(Cl)c1)n1cccc1 (centres undefined),10.9%,11.2µM*,0.3%,-11.9,1.1%
CCCn1c(CCC(=O)Nc2ccc(OCC)cc2)nc2cccnc21,15.0%,·,-0.2%[46.1 µM],-9.0,-0.8%[46.1 µM]
Cc1ccc(Cn2c(SCc3ccc(C(=O)O)cc3)nc3cccnc32)cc1,-9.0%,·,·,18.7,-18.0%[46.1 µM]
CN(C)CCNC(=O)CC1(C)N=C(c2ccc(-c3ccccc3)cc2)N(C)O1 (centres undefined),·,·,·,-9.7,·
O=C(Cn1cccc1C(=O)c1ccccc1)NCCCc1ccccc1,-4.4%,-11.3%,?,-33.1,-22.0%[46.1 µM]
CN(C)S(=O)(=O)N(CC(=O)NCCSCc1cccc(Cl)c1)c1ccccc1,-18.6%,·,-29.5%[46.1 µM],-3.8,-9.1%[46.1 µM]
COc1ccccc1-n1cc([C@@H]2C[C@H]3CN(c4ccccc4)C(=O)[C@]34CCCN24)cn1,-7.4%,5.62µM*,?,-96.9*,10µM*
CSc1ccc(CC2C(=O)Nc3ccccc32)cc1 (centres undefined),25.6%,·,?,?,0.9%[46.1 µM]
Cc1ccc(N2CCN(C(=O)c3cnn(-c4ccc(C)c(C)c4)c3C3CCNCC3)CC2)c(C)c1,-12.7%,·,?,-97.0*,·
COc1ccc(C)cc1S(=O)(=O)N(CC(=O)NCc1ccc(Cl)cc1)Cc1ccccc1,?,·,-25.3%[14.3 µM],1.2,23.1µM*
CCOc1cc(CNc2ccc3c(c2)OCCO3)cc(Br)c1OCC,31.6µM*,2µM*,-22.3%,-86.2*,?
COc1ccc(C)cc1NC(=O)N1CCN(c2cc(-c3noc(C)n3)ccc2C)CC1,-26.4%,·,17.0%[46.1 µM],-19.2,·
Nc1ncnc2c1ncn2[C@@H]1O[C@H](COP(=O)(O)O)[C@@H](O)[C@H]1O,4.8%,0.562µM*,·,45.4,·
CCOC(=O)c1c(-c2ccc(C)cc2)csc1NC(=O)c1cc(=O)c2cc(C)cc(C)c2o1,-13.0%,·,18.7%[46.1 µM],5.4,0.8%[46.1 µM]
CC(=O)N1CCN(S(=O)(=O)c2cccc(C(=O)Nc3nc4c(s3)CCCC4)c2)CC1,-17.4%,?,-23.7%,18.0,?
CC1CCc2c(sc(NC(=O)c3cc4nc(-c5ccc(Cl)cc5)cc(C(F)(F)F)n4n3)c2C#N)C1 (centres undefined),-5.7%,·,15.6%[46.1 µM],-19.5,-0.3%[46.1 µM]
COC(=O)NC(=C(Cl)Cl)S(=O)(=O)c1ccccc1,28.2µM*,11.2µM*,12.6µM*,-31.2,?
CCOC(=O)C(=CNc1ccccc1Cl)C(=O)OCC,-2.4%,?,·,-61.1*,·
CCc1ccc(N2CC(C(=O)N/N=C/c3ccccc3OC)CC2=O)cc1 (centres undefined),3.3%,-22.6%,?,-16.4,1.2%[46.1 µM]
